# Data as given in PubChem BioAssay.
# Where “and” joins values, the source holds several entries; their conditions need not be identical. Identical values can stand only once. Inconclusive results are not listed. Calls of active or inactive are those of the source. Unless noted, cut-off not given; nearly all actives show AC50 up to about 26 µM.
# What was measured:
# [1] = P. berghei load reduction in hepatocytes – cell-based, HepG2, luciferase luminescence, HepG2 viability, primary screen (AID 624349; in the data active means parasite load remaining mostly below about 12%, no sharp cut-off; inactive means mostly above about 10%;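 further: 100% = mean of DMSO negative control wells on the same plate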); conditions: P. berghei liver stage in HepG2, luciferase luminescence, concentration not given here; parasite load remaining: stronger effect = lower value; viability: measured here: HepG2 viability without parasites
# [2] = EMT-state selective cytotoxicity in co-culture – imaging, PC-3E GFP, TEM4-18 mCherry, primary screen (AID 1345086;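 active means compounds killing one labelled cell type while sparing the other, by normalised counts and ratio limits, not self-fluorescent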;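 on all read-outs here: cells exposed to compound for 72 h before imaging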;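 on red/green cell ratio (normalised): normalised mesenchymal count divided by normalised epithelial count so high means epithelial killing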); conditions: PC-3E GFP / TEM4-18 mCherry co-culture, imaging cell counts, at 1 µM; for red/green cell ratio (normalised): actives lie on both sides, counts scaled to control wells, 1 = unselective
# [3] = viability loss in pontine glioma line – cell-based, SU-DIPG-XVII, MIPE5.0, CellTiter-Glo, qHTS, dose response (AID 1347060); conditions: CellTiter-Glo ATP luminescence;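 on AC50: cells exposed to compound for 48 hours before viability readout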
# [4] = viability loss in pontine glioma line – cell-based, SU-DIPG-XIII, MIPE4.0, CellTiter-Glo, qHTS, dose response (AID 1347061; cut-off not given, nearly all actives have AC50 up to about 37 µM;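 further: cells exposed to compound for 48 hours before readout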); conditions: CellTiter-Glo ATP luminescence
# [5] = viability loss in pontine glioma line – cell-based, JHH-DIPG-1, MIPE4.0, CellTiter-Glo, qHTS, dose response (AID 1347062; cut-off not given, nearly all actives have AC50 up to about 27 µM); conditions: JHH-DIPG-1 viability, CellTiter-Glo ATP luminescence
# [6] = viability loss in pontine glioma line – cell-based, SU-DIPG-IV, MIPE4.0, CellTiter-Glo, qHTS, dose response (AID 1347063; cut-off not given, nearly all actives have AC50 up to about 30 µM;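 further: compound exposure lasted 48 hours before the viability readout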); conditions: CellTiter-Glo ATP luminescence
# [7] = viability loss in pontine glioma line – cell-based, SU-DIPG-XXV, MIPE5.0, CellTiter-Glo, qHTS, dose response (AID 1347065); conditions: CellTiter-Glo ATP luminescence;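 further: cells exposed to compound for 48 hours before ATP readout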
# [8] = growth inhibition of DIPG cells – cell-based, MIPE4.0 library, CellTiter-Glo luminescence, qHTS (AID 1347066; cut-off not given, nearly all actives have AC50 up to about 30 µM;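 further: cells exposed to compound for 48 hours before readout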); conditions: SU-DIPG-VI viability, CellTiter-Glo ATP luminescence
# [9] = JHH-DIPG-1 glioma cell viability, MIPE5.0 library, CellTiter-Glo luminescence, qHTS (AID 1347067); conditions: JHH-DIPG-1 glioma viability, CellTiter-Glo ATP luminescence;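 further: cells exposed to compound for 48 hours before readout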
# [10] = growth inhibition of DIPG cells – cell-based, MIPE5.0 library, qHTS (AID 1347068; cut-off not given, nearly all actives have IC50 up to about 30 µM); conditions: SU-DIPG-XXV viability
# [11] = viability loss with induced miR-34 in A549 – imaging, A549 dox-inducible miR-34, nuclei and caspase counts, primary screen (AID 1347080;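 active means compounds whose cell count with miR-34 switched on is under 0.7 times the count with it off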); conditions: A549 miR-34 inducible, Hoechst nuclei count, 48 h
# [12] = viability loss in pontine glioma line – cell-based, SU-DIPG-XIII, MIPE5.0, CellTiter-Glo, qHTS, dose response (AID 1347064; cut-off not given, nearly all actives have AC50 up to about 23 µM;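 further: cells exposed to compound for 48 hours before the viability read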); conditions: CellTiter-Glo ATP luminescence
# [13] = target: Mitogen-activated protein kinase 7 (Homo sapiens) (UniProt Q13164); assay: Gal4-ERK5 driven luciferase induction – cell-based, HTS, primary screen (AID 1508626;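 active means luciferase signal above three times the same-plate solvent-only control wells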;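 further: luciferase driven by Gal4-ERK5 fusion binding five Gal4 sites before minimal TATA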); conditions: HeLa Gal4-ERK5 transactivation, 18 h, at 5 µM, stronger effect = higher value
# [14] = measured here: epithelial PC-3E GFP cell survival
# [15] = measured here: mesenchymal TEM4-18 mCherry cell survival
# Chain of Mitogen-activated protein kinase 7 (Homo sapiens) (Q13164 whole entry, looked up, the tested form may be a part): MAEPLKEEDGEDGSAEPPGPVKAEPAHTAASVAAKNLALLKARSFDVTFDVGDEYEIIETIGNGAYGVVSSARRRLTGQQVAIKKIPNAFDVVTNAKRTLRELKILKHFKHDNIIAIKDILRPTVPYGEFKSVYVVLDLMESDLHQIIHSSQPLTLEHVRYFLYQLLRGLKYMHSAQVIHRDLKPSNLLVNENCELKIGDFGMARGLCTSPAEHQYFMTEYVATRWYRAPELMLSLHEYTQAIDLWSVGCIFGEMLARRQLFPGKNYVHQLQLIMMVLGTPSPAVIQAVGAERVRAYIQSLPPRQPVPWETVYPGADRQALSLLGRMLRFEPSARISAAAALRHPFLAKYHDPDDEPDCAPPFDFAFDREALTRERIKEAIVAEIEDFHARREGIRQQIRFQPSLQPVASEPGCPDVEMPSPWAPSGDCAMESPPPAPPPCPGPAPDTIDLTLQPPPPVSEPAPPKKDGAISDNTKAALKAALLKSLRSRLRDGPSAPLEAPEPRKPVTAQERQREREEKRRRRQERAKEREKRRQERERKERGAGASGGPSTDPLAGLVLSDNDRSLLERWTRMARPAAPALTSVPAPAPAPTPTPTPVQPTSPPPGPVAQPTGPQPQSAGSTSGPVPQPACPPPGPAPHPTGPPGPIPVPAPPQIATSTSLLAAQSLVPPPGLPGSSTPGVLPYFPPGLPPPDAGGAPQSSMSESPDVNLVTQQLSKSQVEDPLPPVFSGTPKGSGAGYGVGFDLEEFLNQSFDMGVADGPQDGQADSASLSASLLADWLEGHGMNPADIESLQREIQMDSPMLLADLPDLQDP
smiles,measurement,setting,value
CC(NCCc1ccc(O)cc1)C(O)c1ccc(O)cc1 (centres undefined),parasite load remaining,[1],92.5% (inactive) and 43.7% (inactive)
same,viability,[1],69.7% and 91.3%
same,red/green cell ratio (normalised),[2],1.16 (inactive)
same,normalised cell number,[2]; [14],0.9
same,normalised cell number,[2]; [15],1.05
same,outcome,[3],inactive
same,outcome,[4],inactive
same,outcome,[5],inactive
same,outcome,[6],inactive
same,outcome,[7],inactive
same,outcome,[8],inactive
same,outcome,[9],inactive
same,outcome,[10],inactive
same,fold change,"[11]; stronger effect = lower value, cell number ratio, induced over uninduced",0.955 (inactive)
same,fold change,[11]; measured here: relative caspase fold change +Dox/-Dox,3.65
same,cell count,"[11]; measured here: total cells with miR-34 induction, stronger effect = lower value",12000
same,cell count,[11]; measured here: total cells without miR-34 induction,12600
C[C@H]1COC2=C1C(=O)C(=O)c1c2ccc2c1CCCC2(C)C,red/green cell ratio (normalised),[2],0.82 (inactive)
same,normalised cell number,[2]; [14],0.98
same,normalised cell number,[2]; [15],0.8
same,AC50,[3],20.9 µM (active)
same,outcome,[4],inactive
same,AC50,[6],13.2 µM (active)
same,AC50,[12],18.6 µM (active)
same,AC50,[7],20.9 µM (active)
same,outcome,[8],inactive
same,AC50,[9],20.9 µM (active)
same,outcome,[10],inactive
same,luciferase signal,[13],80 AU (inactive)
